From PubChem BioAssay
This is a sample that favours compounds with a hit; in the whole collection about 10% have one here.
JMJD2A Tudor: JMJD2A Tudor domain (human) inhibition | 390,000 tested, 4.4% active | Potency, µM (top dose mostly 114 µM), hits mostly inhibitors | O75164 | AlphaScreen JMJD2A-Tudor / H3K4me3 peptide binding | AID 504339; further: nearly all actives have a fitted effect of over 50% in size
Target sequence (O75164 whole entry, looked up, the tested form may be a part): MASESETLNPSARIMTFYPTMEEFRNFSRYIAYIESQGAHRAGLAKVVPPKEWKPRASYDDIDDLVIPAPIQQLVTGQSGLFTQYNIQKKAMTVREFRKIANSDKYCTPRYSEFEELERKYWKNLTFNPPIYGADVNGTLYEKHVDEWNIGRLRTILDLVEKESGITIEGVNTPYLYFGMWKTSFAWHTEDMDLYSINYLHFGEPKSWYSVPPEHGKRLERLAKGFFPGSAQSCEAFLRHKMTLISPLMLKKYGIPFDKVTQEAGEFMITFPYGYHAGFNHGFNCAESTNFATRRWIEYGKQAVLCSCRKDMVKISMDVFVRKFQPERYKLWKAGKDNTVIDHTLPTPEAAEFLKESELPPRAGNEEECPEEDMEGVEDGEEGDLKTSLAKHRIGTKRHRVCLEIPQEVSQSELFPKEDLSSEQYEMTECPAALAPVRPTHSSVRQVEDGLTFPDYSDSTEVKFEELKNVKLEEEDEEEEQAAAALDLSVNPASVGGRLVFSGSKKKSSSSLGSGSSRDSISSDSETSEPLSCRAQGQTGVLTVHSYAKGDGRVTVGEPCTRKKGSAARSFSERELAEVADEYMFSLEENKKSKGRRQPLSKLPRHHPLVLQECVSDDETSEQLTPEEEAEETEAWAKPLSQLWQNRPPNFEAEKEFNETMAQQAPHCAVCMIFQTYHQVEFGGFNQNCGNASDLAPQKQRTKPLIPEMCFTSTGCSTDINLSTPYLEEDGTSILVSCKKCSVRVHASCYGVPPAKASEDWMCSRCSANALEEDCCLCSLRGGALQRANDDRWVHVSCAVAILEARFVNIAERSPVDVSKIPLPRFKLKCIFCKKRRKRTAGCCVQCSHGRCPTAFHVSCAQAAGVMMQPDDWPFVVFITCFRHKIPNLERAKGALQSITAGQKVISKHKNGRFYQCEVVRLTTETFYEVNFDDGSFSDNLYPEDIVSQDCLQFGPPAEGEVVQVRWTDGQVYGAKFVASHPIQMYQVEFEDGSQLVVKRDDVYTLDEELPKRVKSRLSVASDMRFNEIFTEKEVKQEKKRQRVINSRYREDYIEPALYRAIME
Six1-Eya2 blk: inhibitors of human Six1/Eya2 interaction; Q15475+O00167; AID 651725; activity change, % (concentration not given with the values); AlphaScreen GST-Six1/His-Eya2 binding, biochemical; stronger effect = lower value; 360,000 tested, 0.56% active; in the data active means activity change below about -65%; inconclusive means mostly about -30% to -63%
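Six1/Eya2 binding was read as AlphaScreen signal after compounds were pinned into GST-Six1 plus His-tagged Eya2 (5X stock 250/500 nM) in pH 8.0 Tris/NaCl/TCEP buffer, beads added, then incubated 1 h, 37 C, dark.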
HP1b binding inh: HP1-beta chromodomain-methylated histone interaction inhibition; P83916; AlphaScreen HP1-beta / biotin-H3K9me3 peptide binding; Potency, µM (highest dose often 114 µM), usual class: inhibitors; 390,000 tested, 0.56% active; further: nearly all actives have a fitted effect of over 70% in size
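AlphaScreen: HP1-beta (50 nM) preformed 30 min with biotin-H3(1-18)K9me3 peptide (50 nM) in PBS pH 7.4, 0.01% Tween-20. Compound added for 30 min at RT, then streptavidin donor/nickel chelate acceptor beads (10 ug/mL) for 30 min.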
BAZ2B block: inhibitors of human BAZ2B bromodomain. Q9UIF8. AlphaScreen BAZ2B-H3K14Ac peptide displacement. Potency, µM (top dose mostly 114 µM), usual class: inhibitors. 360,000 tested, 4.4% active. AID 504333; further: nearly all actives have a fitted effect of over 60% in size
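Complex of BAZ2B and biotin-H3K14Ac (50 nM apiece) forms over 30 min at RT, then faces library compounds up to 110 uM for another 30 min; AlphaScreen beads added, 20 min dark incubation, luminescence read.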
CtBP-E1A blk: inhibitors of CtBP/E1A interaction; AlphaScreen GST-E1A/His-CtBP binding, 1536-well; stronger effect = lower value; 340,000 tested, 0.49% active; activity change, % (concentration not given with the values); in the data active means activity change below about -65%; inconclusive means mostly about -30% to -63%
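Steps: dispense buffer (Tris pH 8.0, NaCl 300 mM, TCEP 1 mM, BSA, Tween 20); add 5X protein mix (GST-E1A, His-CtBP, 125 nM each); pin 23 nL compound; 2 h at 37 °C, dark; add 5X beads (50 ug/mL); 1 h; read.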
G9a inh: blocks human histone lysine methyltransferase G9a; Potency, µM (titrated, usually from 102 µM), usual class: inhibitors; G9a H3K9 monomethylation, AlphaScreen, 2 h; AID 504332; 350,000 tested, 8.8% active; further: nearly all actives have a fitted effect of over 75% in size
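Using a bead-based AlphaScreen, monomethylated H3K9 product from 2 h room-temperature reactions (G9a 20 nM, peptide 500 nM, SAM 20 uM) was detected with 0.5 ug/mL rabbit anti-H3K9me1 antibody.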
Numbers stand for hits; n = inactive; u = inconclusive; x = no result given; [ ] = remark or other dose. Unless noted, the call rests on the fitted dose curve; in most records, active means well fitted inhibition curve with a large enough effect; inconclusive means small, poorly fitted or top-dose-only effect; inactive means no such curve, though single readings can be large or run the other way.

SMILES	JMJD2A Tudor	Six1-Eya2 blk	HP1b binding inh	BAZ2B block	CtBP-E1A blk	G9a inh
COc1ccc(S(=O)(=O)Nc2ccccc2C(=O)NCc2ccco2)cc1	n[11.4 µM]	n	n	u	n	14.1µM
CCOc1cc(/C=C2/C(=N)N3C(=NC2=O)SN=C3S(=O)(=O)C(C)C)ccc1OC(=O)c1ccco1	n	n	n	n	n	35µM
NC(=O)CC(NC(=O)c1ccccc1)c1ccc(NCc2ccccc2)c([N+](=O)[O-])c1 (stereo not drawn)	n	n	n	n	n	n[12.7 µM]
Cc1cccc(-c2cccc(-c3cc(=O)oc4cc5c(cc34)OCO5)c2)c1	x	x	x	x	x	n
Cc1cc(CNC(=O)CC2C(=O)NCCN2CC(c2ccccc2)c2ccccc2)on1 (stereo not drawn)	n	n	n	n	n	x
COc1ccc(C(=O)Cn2c(=O)c(-c3cc(C)ccc3NC(C)=O)nc3ccccc32)cc1	n	x	n	n	x	n
COC1=CC(=O)OC(c2ccc(C(F)(F)F)cc2)C1 (stereo not drawn)	x	n	x	x	n	x
CCn1c(-c2ccc(Cl)cc2)n[nH]c1=S	5.01µM	n	n	n	n	1.26µM
CCN(CC)S(=O)(=O)c1ccc2c(c1)N(CC(=O)NCCCN1CCN(c3cc(C)ccc3C)CC1)C(=O)CO2	n	x	n	n	x	n
C/C(CCN1CCc2nc(-c3ccccc3)c(-c3ccccc3)cc2C1)=N\O[C@@H](C)c1cc(-c2c(C)cc(C)cc2C)no1	n	n	n	n	n	u
NC1=NC2(CCCCC2)N=C(Nc2ccc(F)cc2F)N1	n	n	n	n	n	n[0.501 µM]
CCC(Sc1nc2n[nH]c(C)c2c(=N)n1-c1ccc(Br)cc1)C(=O)N(CC)CC (stereo not drawn)	n	x	n	n	x	n
CCOc1cccc2sc(N(CCCN(C)C)C(=O)c3ccc(S(=O)(=O)N4CCCCCC4)cc3)nc12	u	n	n	n	n	n
O=C(Oc1ccccc1C(=S)N1CCOCC1)c1ccc([N+](=O)[O-])cc1[N+](=O)[O-]	u	n	u	u	n	50µM
COc1ccc(S(=O)(=O)N2CCC[C@H]2C(=O)N2CCC[C@H]2C(=O)NCc2ccc(F)cc2F)cc1C	x	n	x	x	n	x
Cc1ccccc1CC(=O)NC1CCN(Cc2ccccc2)CC1	n	n	n	n	n	n
COc1cc(C(=O)NCCCC2CCCC2)ccc1OC1CCN(C(C)=O)CC1	n	n	n	n	n	x
Cc1cccc(CSc2nnc(-c3ccccn3)n2N)c1	50.1µM	n	n	35.5µM	n	14.1µM
CCN(CC)c1ccc(C=C(c2nnnn2-c2ccc(C)cc2)c2nnnn2-c2ccc(C)cc2)cc1	n	n	n	n	n	n
CCN(C(=O)COC(=O)c1ccc2[nH]c3c(c2c1)CCCC3)C1CCS(=O)(=O)C1 (stereo not drawn)	n	n	n	u	n	50µM
COC(=O)c1ccccc1NC(=O)CCS(=O)(=O)c1nc(-c2ccc3c(c2)OCO3)cc(C(F)(F)F)n1	n	x	n	n	x	n
Cc1cccc(OCCCCNCc2ccccc2)c1	n[11.4 µM]	n	u	50µM	x	13µM
Cc1ccc[n+](-c2nc([O-])sc2/C=N/Nc2ccc([N+](=O)[O-])cc2)c1	n	n	n	39.8µM	n	11.2µM
Cc1ccccc1NNC(=O)C(=O)NNc1ccccc1C	18µM	n	u	50µM	x	u
CCc1nc(N2CCC(C)CC2)c2oc3ccccc3c2n1	n	n	n	n	n	40µM
SMILES	JMJD2A Tudor	Six1-Eya2 blk	HP1b binding inh	BAZ2B block	CtBP-E1A blk	G9a inh
COc1ccc(C)cc1NS(=O)(=O)c1ccc2c(c1)[C@H]1C=CC[C@H]1[C@@H](c1cccc(Cl)c1)N2	u	x	n	u	x	2.8µM
COc1ccccc1NC(=O)CN1CCN(c2ccccn2)CC1	n	n	n	n	n	n
C1CNCCOCCNCCN1	n	u	n	45µM	u	n
Cc1c(NC(=O)Cc2cccs2)cccc1[N+](=O)[O-]	n	n	n	50µM	n	u
CN(C)c1ccc(N2C(=NC(=O)C3CCCO3)SC3CS(=O)(=O)CC32)cc1 (stereo not drawn)	u	n	n	u	n	45µM
CCCOc1ccc(C2c3c(-c4ccccc4O)n[nH]c3C(=O)N2Cc2ccncc2)cc1OCC (stereo not drawn)	n	x	n	n	x	n
CCOc1cccc(OCCOCCN(C)C)c1	22µM	n	u	u	n	11µM
COCC(C)NCc1ccc(C)cc1C (stereo not drawn)	4.5µM	n	n	n	n	11µM
CC(C)n1c2ccccc2c2cc([N+](=O)[O-])ccc21	n	n	n	n	n	n
CCN(CC)S(=O)(=O)c1ccc(C(=O)OCC(=O)NCc2ccco2)cc1	u	n	n	50.1µM	n	u
O=C(CN1CCCCCCC1)N/N=C/c1ccc([N+](=O)[O-])o1	18µM	n	u	50µM	u	32µM
O=S(=O)(c1ccccc1)N1CCCCC1CCc1ccccc1 (stereo not drawn)	n	n	n	x	n	x
Cc1ccc(-n2c(CCc3ccccc3)n[nH]c2=S)cc1C	u	n	n	n	n	2µM
COc1ccccc1NC(=O)CSc1n[nH]c(-c2ccco2)n1	n	n	n	x	n	x
CCN(CC)c1ccc(CNc2nc3ccccc3n2CC)cc1	u	n	u	45µM	n	32µM
COc1ccc(-n2c(C)cc(C3=NNC(=NC4CC4)SC3)c2C)cc1	u	n	u	n	n	n
COc1cccc(CN2CCC(C(=O)N3CCN(Cc4ccc5c(c4)OCO5)CC3)CC2)c1	0.89µM	n	u	n	n	n
COc1cccc(CNC(=O)CSc2ccc(-c3ccccn3)nn2)c1	u	-65	n	13µM	-74	n
COc1ccc(Cl)cc1NS(=O)(=O)c1ccc2c(c1)NC(=O)CC(=O)N2	n	x	n	n	x	n
Cc1ccc(OCCOCCNC(C)C)c(Br)c1	10µM	n	u	56µM	n	x
COC(=O)[C@@]1(Cc2ccc(OC)cc2)[C@H]2c3cc(C(=O)N4CCCC4)n(CCc4c[nH]c5ccc(O)cc45)c3C[C@H]2CN1C(=O)c1ccccc1	x	x	x	u	x	50.1µM
Cc1c(Cl)cccc1NC(=O)CN1C(=O)COc2ccc(S(=O)(=O)N3CCOCC3)cc21	n	x	n	n	x	n
CCCCC1CCC(C(=O)N(CCOC)c2c(N)n(CCCC)c(=O)[nH]c2=O)CC1 (stereo not drawn)	n	n	n	n	n	n[2.33 µM]
Cc1ccc(C)c(NNC(N)=S)c1	n	n	n	n	n	35µM
CCCCN(C)c1c(C)nc2ccc(C(=O)NCCOc3ccc(OC)cc3)cn12	x	n	x	x	n	x
O=c1cc(CN2CCN(c3ccccc3)CC2)nc2scc(-c3ccccc3)n12	n	n	n	u	n	n
CCc1nc2ccc(C(=O)N3CCN(c4cccc(OC)c4)CC3)cc2nc1CC	n	n	n	n	n	n
Cc1c(Cl)cccc1-n1ncc(C(=O)NC2CCCC2)c1C1CCN(C(=O)OC(C)(C)C)CC1	n	x	n	n	x	n
O=C(NCc1ccco1)c1ccccc1-c1nc(-c2ccccc2)no1	n	n	n	56.2µM	n	n
